{
  "source": "the supplement of paper PMC4022240",
  "binders": {"B1": {"name": "Unmod H1 variant K A A K P K K A A A K K K (peptide)", "chain": "KAAKPKKAAAKKK"}, "B2": {"name": "Unmod H2A variant R A K S K S R S S R A G L (peptide)", "chain": "RAKSKSRSSRAGL"}, "B3": {"name": "Unmod H2A variant R A K A K S R S S R A G L (peptide)", "chain": "RAKAKSRSSRAGL"}, "B4": {"name": "Unmod H2A variant A G L Q F P V G R I H R L (peptide)", "chain": "AGLQFPVGRIHRL"}, "B5": {"name": "Unmod H2A variant R S S R A G L Q F P V G R (peptide)", "chain": "RSSRAGLQFPVGR"}},
  "note": "± gives the standard deviation.",
  "data": [
    {"biological_target": "T1, HaloTag-ATRX ADD domain (163-292)", "T1 chain": "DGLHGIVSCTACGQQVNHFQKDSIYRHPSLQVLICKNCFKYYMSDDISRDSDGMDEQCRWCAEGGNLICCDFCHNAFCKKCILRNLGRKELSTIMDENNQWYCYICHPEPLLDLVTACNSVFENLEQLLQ", "assay": "peptide microarray binding signal (635 nm), min-max normalized on array (fraction of array maximum); higher = stronger binding", "details": "peptide region: Unmod H1 variant; binder concentration: 50 nM", "in_short": "(§1)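 Triplicate spots of histone 13-mer peptide–cellulose conjugates with a Cy3 tracer were printed on nitrocellulose and probed for 1 h at 4°C with biotin-labelled HaloTag reader fusions (10 nM to 1 μM) plus streptavidin-Alexa Fluor 647 or rabbit histone antibodies (1:10,000 to 1:2,000) plus anti-rabbit Alexa 647. An Axon GenePix 4000B read the 635 nm channel. Binding signal is the spot-triplicate mean intensity after min-max scaling within each library.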", "values": [
      {"binder": "B1", "peptide microarray binding signal": "0.00972 ± 0.0014"}
    ]},
    {"biological_target": "T1, HaloTag-ATRX ADD domain (163-292)", "assay": "peptide microarray binding signal (635 nm), min-max normalized on array (fraction of array maximum); higher = stronger binding", "details": "peptide region: Unmod H1 variant; binder concentration: 500 nM", "in_short": "as §1", "values": [
      {"binder": "B1", "peptide microarray binding signal": "0.00767 ± 0.00046"}
    ]},
    {"biological_target": "HaloTag-ING2 PHD (mouse Ing2 200-280)", "assay": "peptide microarray binding signal (635 nm), min-max normalized on array (fraction of array maximum); higher = stronger binding", "details": "peptide region: Unmod H1 variant; binder concentration: 10 nM", "in_short": "as §1", "values": [
      {"binder": "B1", "peptide microarray binding signal": "0.0034 ± 6.6e-05"}
    ]},
    {"biological_target": "HaloTag-ING2 PHD (mouse Ing2 200-280)", "assay": "peptide microarray binding signal (635 nm), min-max normalized on array (fraction of array maximum); higher = stronger binding", "details": "peptide region: Unmod H1 variant; binder concentration: 100 nM", "in_short": "as §1", "values": [
      {"binder": "B1", "peptide microarray binding signal": "0.00673 ± 0.00083"}
    ]},
    {"biological_target": "anti-H3K4me3 antibody ab8580", "assay": "peptide microarray binding signal (635 nm), min-max normalized on array (fraction of array maximum); higher = stronger binding", "details": "peptide region: Unmod H1 variant; binder concentration: 1:2,000 dilution", "in_short": "as §1", "values": [
      {"binder": "B1", "peptide microarray binding signal": "0.0007173 ± 6.6e-06"}
    ]},
    {"biological_target": "anti-H3K4me3 antibody ab8580", "assay": "peptide microarray binding signal (635 nm), min-max normalized on array (fraction of array maximum); higher = stronger binding", "details": "peptide region: Unmod H1 variant; binder concentration: 1:10,000 dilution", "in_short": "as §1", "values": [
      {"binder": "B1", "peptide microarray binding signal": 0.00143}
    ]},
    {"biological_target": "anti-H3K9me3 antibody ab8898", "assay": "peptide microarray binding signal (635 nm), min-max normalized on array (fraction of array maximum); higher = stronger binding", "details": "peptide region: Unmod H1 variant; binder concentration: 1:2,000 dilution", "in_short": "as §1", "values": [
      {"binder": "B1", "peptide microarray binding signal": "0.000619 ± 2.4e-05"}
    ]},
    {"biological_target": "anti-H3K9me3 antibody ab8898", "assay": "peptide microarray binding signal (635 nm), min-max normalized on array (fraction of array maximum); higher = stronger binding", "details": "peptide region: Unmod H1 variant; binder concentration: 1:10,000 dilution", "in_short": "as §1", "values": [
      {"binder": "B1", "peptide microarray binding signal": "0.00156 ± 6.6e-05"}
    ]},
    {"biological_target": "T1, HaloTag-ATRX ADD domain (163-292)", "assay": "peptide microarray binding signal (635 nm), min-max normalized on array (fraction of array maximum); higher = stronger binding", "details": "peptide region: Unmod H2A variant; binder concentration: 50 nM", "in_short": "as §1", "values": [
      {"binder": "B2", "peptide microarray binding signal": "0.0102 ± 0.0014"},
      {"binder": "B3", "peptide microarray binding signal": "0.00771 ± 0.00081"},
      {"binder": "B4", "peptide microarray binding signal": "0.0361 ± 0.0039"},
      {"binder": "B5", "peptide microarray binding signal": "0.0275 ± 0.0053"}
    ]},
    {"biological_target": "T1, HaloTag-ATRX ADD domain (163-292)", "assay": "peptide microarray binding signal (635 nm), min-max normalized on array (fraction of array maximum); higher = stronger binding", "details": "peptide region: Unmod H2A variant; binder concentration: 500 nM", "in_short": "as §1", "values": [
      {"binder": "B2", "peptide microarray binding signal": "0.00576 ± 0.0015"},
      {"binder": "B3", "peptide microarray binding signal": "0.0133 ± 0.001"},
      {"binder": "B4", "peptide microarray binding signal": "0.0377 ± 0.0043"},
      {"binder": "B5", "peptide microarray binding signal": "0.0768 ± 0.0024"}
    ]},
    {"biological_target": "HaloTag-ING2 PHD (mouse Ing2 200-280)", "assay": "peptide microarray binding signal (635 nm), min-max normalized on array (fraction of array maximum); higher = stronger binding", "details": "peptide region: Unmod H2A variant; binder concentration: 10 nM", "in_short": "as §1", "values": [
      {"binder": "B2", "peptide microarray binding signal": "0.00645 ± 0.0004"},
      {"binder": "B3", "peptide microarray binding signal": "0.00615 ± 0.00015"},
      {"binder": "B4", "peptide microarray binding signal": "0.0334 ± 0.0037"},
      {"binder": "B5", "peptide microarray binding signal": "0.0177 ± 0.0021"}
    ]},
    {"biological_target": "HaloTag-ING2 PHD (mouse Ing2 200-280)", "assay": "peptide microarray binding signal (635 nm), min-max normalized on array (fraction of array maximum); higher = stronger binding", "details": "peptide region: Unmod H2A variant; binder concentration: 100 nM", "in_short": "as §1", "values": [
      {"binder": "B2", "peptide microarray binding signal": "0.0116 ± 0.0028"},
      {"binder": "B3", "peptide microarray binding signal": "0.0141 ± 0.0012"},
      {"binder": "B4", "peptide microarray binding signal": "0.0514 ± 0.0061"},
      {"binder": "B5", "peptide microarray binding signal": "0.0277 ± 0.0034"}
    ]},
    {"biological_target": "anti-H3K4me3 antibody ab8580", "assay": "peptide microarray binding signal (635 nm), min-max normalized on array (fraction of array maximum); higher = stronger binding", "details": "peptide region: Unmod H2A variant; binder concentration: 1:2,000 dilution", "in_short": "as §1", "values": [
      {"binder": "B2", "peptide microarray binding signal": "0.000472 ± 4.5e-05"},
      {"binder": "B3", "peptide microarray binding signal": "0.000868 ± 0.00013"},
      {"binder": "B4", "peptide microarray binding signal": "0.00361 ± 0.0021"},
      {"binder": "B5", "peptide microarray binding signal": "0.00311 ± 0.00055"}
    ]},
    {"biological_target": "anti-H3K4me3 antibody ab8580", "assay": "peptide microarray binding signal (635 nm), min-max normalized on array (fraction of array maximum); higher = stronger binding", "details": "peptide region: Unmod H2A variant; binder concentration: 1:10,000 dilution", "in_short": "as §1", "values": [
      {"binder": "B2", "peptide microarray binding signal": "0.00165 ± 3.2e-05"},
      {"binder": "B3", "peptide microarray binding signal": "0.0012 ± 1.2e-05"},
      {"binder": "B4", "peptide microarray binding signal": "0.00628 ± 0.00018"},
      {"binder": "B5", "peptide microarray binding signal": "0.00148 ± 3.8e-05"}
    ]},
    {"biological_target": "anti-H3K9me3 antibody ab8898", "assay": "peptide microarray binding signal (635 nm), min-max normalized on array (fraction of array maximum); higher = stronger binding", "details": "peptide region: Unmod H2A variant; binder concentration: 1:2,000 dilution", "in_short": "as §1", "values": [
      {"binder": "B2", "peptide microarray binding signal": "0.0005588 ± 5.2e-06"},
      {"binder": "B3", "peptide microarray binding signal": "0.0004379 ± 4.2e-06"},
      {"binder": "B4", "peptide microarray binding signal": "0.00281 ± 0.00024"},
      {"binder": "B5", "peptide microarray binding signal": "0.0008004 ± 6.8e-06"}
    ]},
    {"biological_target": "anti-H3K9me3 antibody ab8898", "assay": "peptide microarray binding signal (635 nm), min-max normalized on array (fraction of array maximum); higher = stronger binding", "details": "peptide region: Unmod H2A variant; binder concentration: 1:10,000 dilution", "in_short": "as §1", "values": [
      {"binder": "B2", "peptide microarray binding signal": "0.00127 ± 2.5e-05"},
      {"binder": "B3", "peptide microarray binding signal": "0.00098 ± 1.7e-05"},
      {"binder": "B4", "peptide microarray binding signal": "0.00686 ± 0.00042"},
      {"binder": "B5", "peptide microarray binding signal": "0.0011 ± 2.2e-05"}
    ]}
  ]
}
